In PubChem BioAssay (NCATS):
Values without a mark were called inactive. The call rests on the fitted dose curve; in most records, active means well fitted inhibition curve with a large enough effect; inconclusive means small, poorly fitted or top-dose-only effect; inactive means flat fitted curve, though single readings scatter.

The compounds below were run against DNA polymerase III PolC-type (Bacillus subtilis (strain 168)) (UniProt P13267) (assay: qHTS Validation Assay for the Inhibitors of DNA Replication in Gram-Positive Bacteria (AID 485295;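 further: reconstituted holoenzyme with PolC plus beta clamp SSB and primase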)). Details: Gram-positive bacterial DNA replication assay; series mostly up to 57.1 µM; activity change, negative = inhibition: at the top concentration.
Method: B Subtilis DNA polymerase III holoenzyme complex was assayed for DNA production by fluorescent detection of the double-stranded DNA product with PicoGreen dye. The holoenzyme complex was reconstituted from the following purified protein components: DNA Polymerase III, beta subunit processivity factor, SSB single-stranded DNA binding protein, and Primase. Single-stranded, circular M13Gori was used as a substrate with dNTPs and NTPs also supplied to the substrate reagent. Compounds from the NCGC collection were incubated with the holoenzyme mixture for […] at room temperature to allow binding to occur, and then the reaction was started by the addition of substrate. After 30 min incubation at room temperature, PicoGreen solution containing EDTA was added to stop the reaction and to visualize the double-stranded DNA produced. Reaction progress was measured in a ViewLux CCD imager in fluorescence intensity mode by using 480 nm excitation and 540 nm emission filter set.
1. Thaw screening compounds.
2. Label assay plates. Prepare pipette tips, reagent reservoirs, buffers and controls.
1. Thaw Enzymes, DNA template, Nucleotides and PicoGreen dye concentrate. Thawed enzymes are stable on ice for ~1
week. Other thawed components are stable indefinitely.
2. Prepare sufficient quantities of Enzyme, Substrate and PicoGreen Quench mixes (according to Table II). For the number of
compound plates being screened.
3. Ensure that the tip wash station reservoirs have clean water and turn on recirculating chiller so that the chilled deck position
1. Load 2 uL of EDTA controls (250 mM, Background, 100 % inhibition) and 2 uL of DMSO controls (Negative control, 0%
inhibition) in the screening plates (flat-bottomed black 384-well polypropylene, Greiner Bio-one).
2. Place Enzyme mix reservoir on the chiller position of the liquid handler deck. Make sure that chiller will maintain
temperature of Enzyme mix at 4degC. Substrate mix and PicoGreen Quench can be stored at room temp.
3. Program liquid handling robotics to dispense 18 uL of Enzyme mix into assay plates. Wash tips.
4. Aspirate and dispense 2 uL of compound from compound plates, mix and Incubate at room temperature for 10 minutes.
5. Aspirate 5 ul of Substrate mix, dispense into assay plates and mix by pipetting. Wash tips.
6. Incubate at room temperature (21 +/- 1 deg C) for 20 minutes.
7. Quench reactions by addition of 25 uL PicoGreen Quench mix and mix by pipetting (using HTS robotics or bulk reagent
dispenser such as a Multidrop or uFill). Keep plates in the dark or stacked until ready to read fluorescence.
8. Read fluorescence intensity of plates on plate reader using "Fluorescein (Ex 485 nm/ Em 535 nm, 0.1s)" setting.

Sequence of DNA polymerase III PolC-type (Bacillus subtilis (strain 168)) (P13267 whole entry, looked up): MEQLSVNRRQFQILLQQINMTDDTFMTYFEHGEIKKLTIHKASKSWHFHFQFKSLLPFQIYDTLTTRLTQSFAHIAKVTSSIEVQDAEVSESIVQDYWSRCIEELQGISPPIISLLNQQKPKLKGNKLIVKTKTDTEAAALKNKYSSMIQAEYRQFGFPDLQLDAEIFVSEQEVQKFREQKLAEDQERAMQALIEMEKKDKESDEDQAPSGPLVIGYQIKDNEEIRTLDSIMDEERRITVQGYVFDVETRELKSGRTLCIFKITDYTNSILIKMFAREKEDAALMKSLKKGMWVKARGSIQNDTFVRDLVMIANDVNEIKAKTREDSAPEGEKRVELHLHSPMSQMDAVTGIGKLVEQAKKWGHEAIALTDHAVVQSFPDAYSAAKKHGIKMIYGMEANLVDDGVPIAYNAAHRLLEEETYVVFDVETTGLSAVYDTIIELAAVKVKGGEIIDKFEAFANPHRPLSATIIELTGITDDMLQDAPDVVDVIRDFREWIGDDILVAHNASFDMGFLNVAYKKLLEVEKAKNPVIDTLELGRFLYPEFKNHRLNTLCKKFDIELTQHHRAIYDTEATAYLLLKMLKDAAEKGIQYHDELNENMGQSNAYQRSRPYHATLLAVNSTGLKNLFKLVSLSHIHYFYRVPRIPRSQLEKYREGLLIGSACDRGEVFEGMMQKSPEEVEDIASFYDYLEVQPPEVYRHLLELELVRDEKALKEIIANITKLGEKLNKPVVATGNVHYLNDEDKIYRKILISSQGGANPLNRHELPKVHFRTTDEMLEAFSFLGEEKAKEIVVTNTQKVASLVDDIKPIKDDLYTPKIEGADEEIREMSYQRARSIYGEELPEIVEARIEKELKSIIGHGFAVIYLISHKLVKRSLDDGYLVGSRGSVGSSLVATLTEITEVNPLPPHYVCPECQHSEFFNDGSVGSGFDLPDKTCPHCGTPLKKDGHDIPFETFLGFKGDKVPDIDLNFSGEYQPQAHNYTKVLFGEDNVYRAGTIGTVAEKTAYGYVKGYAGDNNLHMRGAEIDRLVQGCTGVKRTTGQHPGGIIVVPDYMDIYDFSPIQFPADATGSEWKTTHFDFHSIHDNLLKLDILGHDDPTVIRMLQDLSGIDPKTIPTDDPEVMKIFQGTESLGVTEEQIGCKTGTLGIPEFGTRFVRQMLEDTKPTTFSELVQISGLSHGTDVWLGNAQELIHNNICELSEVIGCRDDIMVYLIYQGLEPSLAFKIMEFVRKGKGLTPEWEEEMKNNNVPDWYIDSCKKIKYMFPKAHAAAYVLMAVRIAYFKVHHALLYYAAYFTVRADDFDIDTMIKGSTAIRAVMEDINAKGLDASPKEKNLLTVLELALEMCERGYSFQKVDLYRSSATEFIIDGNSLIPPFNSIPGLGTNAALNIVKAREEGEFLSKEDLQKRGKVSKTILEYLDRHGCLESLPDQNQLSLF

Row | SMILES | activity change, negative = inhibition [%]
1 | N[C@@H](Cn1ccc(=O)c(O)c1)C(=O)O | 10.7
2 | C[N+](C)(C)CCO | -3.55
3 | CC(C)N(CCC(=O)c1ccc2ccccc2c1)Cc1ccccc1 | 4.16
4 | O=C1NC(=O)/C(=C/c2ccc3c(c2)OC(F)(F)O3)S1 | 1.42
5 | CN(C)c1cc2c(Nc3ccc4c(cnn4Cc4ccccc4)c3)ncnc2cn1 | -8.91
6 | COc1ccccc1N1CCN(CCN2C(=O)CC3(CCCC3)CC2=O)CC1 | 7.67
7 | NC(N)=NCCCCN=C(N)N | 0.994
8 | COC(=O)C1=CO[C@@H](O)[C@@H]2C(CO)=CC[C@H]12 | 5.09
9 | Brc1ccc([C@H]2CN3CCSC3=N2)cc1 | -3.77
10 | Nc1ncnc2n[nH]c(Nc3ccc(F)cc3)c12 | 5.16
11 | Cc1nn(-c2ccccc2)c(C)c1/C=N/N1CCN(Cc2ccccc2)CC1 | -1.9
12 | O=[N+]([O-])c1ccc(-c2nc(-c3ccc(F)cc3)c(-c3ccncc3)[nH]2)cc1 | -16.4
13 | O=C1NC(c2cccc([N+](=O)[O-])c2)=CCN1c1ccccc1O | 1.74
14 | Clc1ccc2c(c1)N=C(N1CCNCC1)c1ccccc1N2 | 3.76
15 | CCN(CC)CCNC(=O)c1ccc(NS(C)(=O)=O)cc1 | -1.63
16 | Cn1cnc2c(NCc3ccccc3)nc(NCCO)nc21 | 2.23
